# Source: PubChem BioAssay (NCATS)
# A number with no mark means an inactive call. Results filed as inconclusive are left out. A call without a number means that no potency is given here. Calls of active or inactive are those of the source. Unless noted, the call rests on the fitted dose curve; in most records, active means well fitted curve in the direction sought with a large enough effect; inconclusive means small, poorly fitted or top-dose-only effect, or another doubt; inactive means no such curve, though single readings can be large; an effect the other way counts as inactive or inconclusive.
# Experiments:
# [1] = Cellular Toxicity (caspase-3) Hek293 (AID 664); details: HEK293 caspase-3 activation, DMSO = 0%, 100 µM tamoxifen = 100%; series mostly up to 92.2 µM;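 further: cells exposed to compound for 16 h at 37 °C before readout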
# Outline: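 Activation of caspase-3/7 is measured as increased luminescence from cleaved peptide-aminoluciferin substrate in HEK293 cells treated 16 hours at 37 °C. AC50 values come from Hill-equation fits of concentration-response data.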
# [2] = Cellular Toxicity (caspase-3) N2a (AID 665); details: N2a cells, luminescence, normalized: DMSO 0%, 10 µM staurosporine 100%; series mostly up to 92.2 µM;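 further: compound exposure lasted 16 h at 37 °C before readout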
# Outline: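 Plated mouse neuroblastoma N2a cells received titrated compounds for 16 h in complete medium. Caspase activity was then detected with a peptide-aminoluciferin luminescent reagent.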
# [3] = Cellular Toxicity (caspase-3) NIH 3T3 (AID 666); details: NIH 3T3 caspase-3 activation, apoptosis/toxicity, 0% DMSO, 100% is 100 µM tamoxifen; series mostly up to 92.2 µM;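 further: caspase signal read after 16 h compound exposure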
# Outline: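 Concentration-response qHTS in NIH 3T3 mouse fibroblasts scores caspase-3/7 activation as rising luminescence after 16 hr compound exposure. Signals are scaled between DMSO-only and 100 uM tamoxifen.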
# [4] = Cellular Toxicity (caspase-3) Renal Proximal Tubule (AID 667); details: renal proximal tubule cells, primary cells freshly taken from rat, solvent-only wells 0%, staurosporine 100%; series mostly up to 91.7 µM;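 further: cells exposed to compound for 16 hours at 37 °C before detection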
# Outline: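 AC50 derived by standard Hill fit of concentration-response data, normalized between DMSO basal and 10 uM staurosporine as 100% stimulation. Cells: primary rat kidney proximal tubule, 16 h treatment at 37 °C.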
# [5] = target: Cytochrome P450 3A4 (Homo sapiens) (UniProt P08684); assay: qHTS Assay for Inhibitors and Substrates of Cytochrome P450 3A4 (AID 884); details: recombinant CYP3A4, Luciferin-PPXE luminescence; series mostly up to 57.1 µM; further: nearly all actives have a fitted effect of over 50% in size
# Cytochrome P450 3A4 (Homo sapiens), sequence (P08684 whole entry, looked up): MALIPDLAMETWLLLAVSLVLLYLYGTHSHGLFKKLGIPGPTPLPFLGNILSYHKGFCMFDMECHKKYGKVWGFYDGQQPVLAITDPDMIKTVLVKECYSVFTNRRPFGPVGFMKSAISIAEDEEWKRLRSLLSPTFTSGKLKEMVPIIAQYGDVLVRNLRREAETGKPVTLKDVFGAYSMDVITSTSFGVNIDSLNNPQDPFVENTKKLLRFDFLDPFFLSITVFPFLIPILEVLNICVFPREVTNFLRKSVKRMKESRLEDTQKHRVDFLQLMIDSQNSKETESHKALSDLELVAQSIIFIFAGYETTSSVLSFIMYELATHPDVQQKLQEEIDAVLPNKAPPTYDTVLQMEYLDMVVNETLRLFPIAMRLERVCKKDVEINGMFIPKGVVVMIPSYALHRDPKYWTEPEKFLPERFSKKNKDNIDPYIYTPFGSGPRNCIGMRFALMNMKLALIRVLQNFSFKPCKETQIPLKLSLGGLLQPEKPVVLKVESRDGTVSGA
# Outline: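 20 nM human CYP3A4 with 25 uM Luciferin-PPXE (at KM) in 200 mM KPO4, preincubated 10 min with compound; NADPH regeneration started a 60 min RT reaction. Luciferin detected by luminescence, normalized to 57 uM ketoconazole as full inhibition.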
# [6] = target: Cytochrome P450 3A4 (Homo sapiens) (UniProt P08684); assay: qHTS Assay for Activators of Cytochrome P450 3A4 (AID 885); details: recombinant CYP3A4, Luciferin-PPXE luminescence, 60 min; series mostly up to 57.1 µM; further: nearly all actives have a fitted effect of over 65% in size
# Outline: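 Quantitative HTS format: compounds preincubated with 20nM human CYP3A4 and Luciferin-PPXE substrate at KM, reaction started by NADPH regeneration, stopped after 60 min, luciferase luminescence read 20 min later.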
# [7] = target: Cytochrome P450 2C9 (Homo sapiens) (UniProt P11712); assay: qHTS Assay for Inhibitors and Substrates of Cytochrome P450 2C9 (AID 883); details: recombinant CYP2C9, luciferin-H luminescence, 60 min; series mostly up to 57.1 µM; further: nearly all actives have a fitted effect of over 60% in size; further: potency means the concentration at half of the fitted maximal effect
# Cytochrome P450 2C9 (Homo sapiens), sequence (P11712 whole entry, looked up): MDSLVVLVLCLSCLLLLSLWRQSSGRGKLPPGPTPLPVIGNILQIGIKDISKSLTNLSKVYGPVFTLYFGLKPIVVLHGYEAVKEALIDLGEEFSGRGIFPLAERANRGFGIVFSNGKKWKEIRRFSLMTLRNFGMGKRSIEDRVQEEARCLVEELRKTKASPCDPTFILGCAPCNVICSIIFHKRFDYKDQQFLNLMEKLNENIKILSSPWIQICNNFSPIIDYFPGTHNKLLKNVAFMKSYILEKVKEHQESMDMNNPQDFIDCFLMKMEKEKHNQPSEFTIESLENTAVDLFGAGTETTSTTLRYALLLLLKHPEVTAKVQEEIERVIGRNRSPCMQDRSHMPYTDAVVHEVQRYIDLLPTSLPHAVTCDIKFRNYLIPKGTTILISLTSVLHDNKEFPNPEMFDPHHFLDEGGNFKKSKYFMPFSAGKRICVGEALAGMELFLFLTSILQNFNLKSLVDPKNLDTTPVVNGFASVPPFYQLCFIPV
# Outline: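 A luminogenic readout tracked human CYP2C9 (10nM) converting deoxyluciferin (100uM, at KM) in 25mM KPO4 during 60 min at 37C with regenerated NADPH. Values normalized to 57uM sulphaphenazole as complete inhibition.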
# [8] = target: Cytochrome P450 2D6 (Homo sapiens) (UniProt P10635); assay: qHTS Assay for Inhibitors and Substrates of Cytochrome P450 2D6 (AID 891); details: recombinant CYP2D6, luciferin-ME EGE luminescence; series mostly up to 57.1 µM;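 further: luciferin methyl ether substrate demethylated by CYP2D6 with NADPH regeneration; nearly all actives have a fitted effect of over 60% in size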
# Cytochrome P450 2D6 (Homo sapiens), sequence (P10635 whole entry, looked up): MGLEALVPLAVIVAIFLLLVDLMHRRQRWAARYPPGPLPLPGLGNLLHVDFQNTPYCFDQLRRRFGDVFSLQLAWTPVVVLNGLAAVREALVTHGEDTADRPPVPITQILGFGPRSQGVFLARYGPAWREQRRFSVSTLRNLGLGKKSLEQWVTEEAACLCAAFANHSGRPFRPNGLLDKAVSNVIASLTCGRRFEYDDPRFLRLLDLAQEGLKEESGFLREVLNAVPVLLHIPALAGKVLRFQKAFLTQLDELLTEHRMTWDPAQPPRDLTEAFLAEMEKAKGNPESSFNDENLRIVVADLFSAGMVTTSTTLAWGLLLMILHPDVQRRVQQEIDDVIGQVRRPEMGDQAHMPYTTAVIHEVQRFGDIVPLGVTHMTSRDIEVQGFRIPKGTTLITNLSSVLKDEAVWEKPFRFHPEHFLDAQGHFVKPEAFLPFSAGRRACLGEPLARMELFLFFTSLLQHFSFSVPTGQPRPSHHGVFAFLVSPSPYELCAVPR
# Outline: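 Human CYP2D6 (5 nM) with 30 uM Luciferin-ME EGE (at Km) in 100 mM KPO4, compound preincubated 10 min, then NADPH regeneration system for 60 min at room temperature. Luciferin read by luminescence; normalized to 1.43 uM quinidine.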
# [9] = target: Guanine nucleotide-binding protein G(i) subunit alpha-1 (Homo sapiens) (UniProt P63096); assay: qHTS Assay for Inhibitors of RGS12 GoLoco Motif Activity (Green Fluorophore) (AID 879); details: Galphai1/FITC-RGS12 GoLoco peptide, fluorescence polarization; series mostly up to 57.1 µM;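 further: negative values mean loss of peptide binding seen as reduced polarization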
# Guanine nucleotide-binding protein G(i) subunit alpha-1 (Homo sapiens), sequence (P63096 whole entry, looked up): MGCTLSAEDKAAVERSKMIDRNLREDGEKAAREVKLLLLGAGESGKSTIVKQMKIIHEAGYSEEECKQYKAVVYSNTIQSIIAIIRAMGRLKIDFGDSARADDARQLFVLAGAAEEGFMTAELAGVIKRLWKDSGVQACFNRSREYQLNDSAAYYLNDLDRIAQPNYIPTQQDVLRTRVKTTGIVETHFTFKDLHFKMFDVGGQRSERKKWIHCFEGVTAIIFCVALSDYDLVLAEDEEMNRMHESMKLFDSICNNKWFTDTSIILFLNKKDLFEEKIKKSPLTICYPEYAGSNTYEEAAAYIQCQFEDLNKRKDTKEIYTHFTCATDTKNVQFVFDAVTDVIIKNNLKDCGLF
# Outline: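 Fluorescence polarization assay: 50 nM Gαi1 with 10 nM FITC-labeled RGS12 GoLoco peptide in 10 mM Tris pH 7.5, 150 mM NaCl, 0.1 mM GDP, 0.05% NP40, 10 min at room temperature with compound.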
# [10] = qHTS Assay for Identification of Small Molecule Antagonists for NFkB Signaling Pathway (AID 895; active means well fitted inhibition curve with a large enough effect in the signal ratio, with a control signal flat, not every such curve was filed as active; the % refers to the signal ratio); details: NFkB beta-lactamase reporter cells, FRET ratio 460/530, stimulated with 10 pM TNF alpha; series mostly up to 38.3 µM
# Outline: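 NFkB-bla ME-180 cervical carcinoma cells with beta-lactamase reporter under NFkB response element; compounds added, then TNF alpha at 10 pM final (EC50), 5 h at 37 C. LiveBLAzer substrate 2 h, room temperature; emission 460/530 nm at 405 nm excitation.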
smiles,measurement,setting,value
O=C(O)CC(O)(CC(=O)O)C(=O)O,outcome,[1],inactive
same,outcome,[2],inactive
same,outcome,[3],inactive
same,outcome,[4],inactive
same,outcome,[5],inactive
CCCCCCCCCC(=O)O,outcome,[1],inactive
same,outcome,[2],inactive
same,outcome,[3],inactive
same,outcome,[4],inactive
same,outcome,[5],inactive
CN[C@H]1CC[C@@H](c2ccc(Cl)c(Cl)c2)c2ccccc21,outcome,[6],inactive
C=Cc1ccccc1,outcome,[1],inactive
same,outcome,[2],inactive
same,outcome,[3],inactive
same,outcome,[4],inactive
same,outcome,[5],inactive
CCCCCCCCCCCCCCCC(=O)OC/C=C(C)/C=C/C=C(C)/C=C/C1=C(C)CCCC1(C)C,outcome,[5],inactive
C1CNCCN1,outcome,[5],inactive
O=C(O)c1cc2ccccc2c(Cc2c(O)c(C(=O)O)cc3ccccc23)c1O,"activity change, negative = inhibition",[7],-15.3% [at 11.4 µM]
same,"activity change, negative = inhibition",[8],6.29% [at 11.4 µM]
Cc1ccc(OC[C@H](O)[C@H](C)NC(C)C)c2c1CCC2,outcome,[9],inactive
same,outcome,[6],inactive
COC1=CC(=O)C[C@@H](C)[C@@]12Oc1c(Cl)c(OC)cc(OC)c1C2=O,Potency,[7],inactive
same,outcome,[8],inactive
NCCCC(=O)O,outcome,[9],inactive
same,Potency,[7],inactive
same,outcome,[5],inactive
same,outcome,[8],inactive
same,outcome,[10],inactive
CN(C)CCCn1cc(C2=C(c3c[nH]c4ccccc34)C(=O)NC2=O)c2ccccc21,outcome,[6],inactive
COc1ccc2[nH]c(=O)c3c(c2c1)OC(C)(C)C=C3,outcome,[5],inactive
same,outcome,[8],inactive
CN(C)Cc1ccccc1,outcome,[1],inactive
same,outcome,[2],inactive
same,outcome,[3],inactive
same,outcome,[4],inactive
same,outcome,[5],inactive
CC(=O)C1=C(O)C=C2Oc3c(C(C)=O)c(O)c(C)c(O)c3[C@]2(C)C1=O,Potency,[7],6.3 nM (active)
same,outcome,[6],inactive
same,outcome,[8],inactive
COC(C)=O,outcome,[1],inactive
same,outcome,[2],inactive
same,outcome,[3],inactive
same,outcome,[4],inactive
same,outcome,[5],inactive
